Potency data for 40 compounds are collected here from PubChem BioAssay (Tox21).

Molecules are shown by their SMILES. Values joined by “and” are separate entries in the source; they are usually repeats but may differ in a detail not shown here. Identical values can stand only once. Records with an inconclusive call do not appear. Entries that show only a call come without a potency. Active and inactive are the calls of the source. Calls come from the whole dose curve; as a rule, active = well fitted cell-killing curve with a large enough effect in the repeat runs; inconclusive = weak or mixed curves, or effect the other way; inactive = no such curve, though single readings can be large or run the other way.
Potency is the fitted concentration of half-maximal effect.

This test in a line: qHTS assay to identify small molecule antagonists of the thyroid receptor (TR) signaling pathway - cell viability counter screen (AID 743064). Note: nearly all actives have a fitted effect of over 50% in size. To be noted: GH3.TRE-Luc viability, CellTiter-Fluor, 24 h; series mostly up to 70.3 µM. The text has this:
National Center for Advancing Translational Sciences [NCATS]
NIH Chemical Genomics Center [NCGC]
U.S. Environmental Protection Agency [EPA]
National Institutes of Environmental Health Sciences [NIEHS]
National Toxicology Program [NTP]
U.S. Food and Drug Administration [FDA]
Thyroid receptor (TR), a nuclear hormone receptor, plays an important role in development, proliferation, differentiation, metabolism, brain function, and cardiovascular system. […] To profile the Tox21 10K compound library in TR signaling, a cell-based GH3-TRE-Luc assay (GH3.TRE-Luc cell line, developed by the laboratory of Dr. Albertinka J. Murk, Wageningen University) was used to measure the inhibition of TR. GH3 (rat pituitary tumor) cells stably expressing a TR activity sensor consisting of two TR response elements and a luciferase reporter gene. The cytotoxicity of the Tox21 compound library against the GH3.TRE-Luc cell line was tested in parallel by measuring the cell viability using CellTiter-Fluor assay (Promega, Madison, WI) in the same wells.
Tox21 Assay Protocol Summary:
GH3.TRE-Luc cells were dispensed at 1500 cells/4 uL/well into 1536-well white solid bottom plates using a Multidrop Combi dispenser (Thermo Fisher Scientific Inc., Waltham, MA). After the assay plates were incubated at 37 C for 4 hours, 23 nL of library compound or DMSO controls was transferred to the assay plates by a pintool station (Kalypsys, San Diego, CA), followed by addition of 1 ul of T3 (1 nM, final concentration in the wells) to stimulate TR transactivation. The assay plates were incubated at 37 C for 23.5 h, and then 1 uL of CellTiter-Fluor reagent (Promega, Madision, WI) of measuring cytotoxicity was added to each well using a Bioraptr Flying Reagent Dispenser (FRD) workstation (Beckman Coulter, Indianapolis, IN, USA). The plates were incubated at 37C and 5% CO2 for additional 30 min, and fluorescence intensity was measured by a ViewLux plate reader (PerkinElmer, Shelton, CT).
On the technique in general: qHTS replaces the single test concentration by a dilution series.
With `CC(COC(=O)c1ccccc1)OC(=O)c1ccccc1` (stereo not given), the Potency result was “inactive”.

For `O=C(Nc1ccc(Cl)cc1)Nc1ccc(Cl)c(C(F)(F)F)c1`, the Potency was 6.68 µM (active).

With `CC1=C(/C=C/C(C)=C/C=C/C(C)=C/C(=O)Nc2ccc(O)cc2)C(C)(C)CCC1`, the Potency was 6.68 µM (active) and 8.85 µM (active).

Turning to `S=P(N1CC1)(N1CC1)N1CC1`, the Potency entry is “inactive”.

As to `CC(=O)Oc1ccc(C2(c3ccc(OC(C)=O)cc3)C(=O)Nc3ccccc32)cc1`, the Potency result was “inactive”.

For the compound `O=C(O)CC(=O)O`, the Potency result is “inactive”.

Take `c1ccc(Sc2ccccc2)cc1`: the Potency result was “inactive”.

Take `Cc1cc2c(C(C)C)c(O)c(O)c(C=O)c2c(O)c1-c1c(C)cc2c(C(C)C)c(O)c(O)c(C=O)c2c1O`: the Potency is 9.44 µM (active).

As for `C/C=C/C=N/NC(=O)c1ccncc1`, the Potency entry was “inactive”.

With `CC(NCCC(c1ccccc1)c1ccccc1)c1ccccc1` (stereo not given), the Potency is 9.44 µM (active).

In the case of `CC(C)(C)CC(C)(C)c1ccccc1O`, the Potency is 19.4 µM (active).

Consider `CC1CCCNC1` (stereo not given), for which the Potency result was “inactive”.

Turning to `O=C(Nc1ccc(Cl)c(Cl)c1)c1cc(Cl)cc(Cl)c1O`, the Potency was 4.86 µM (active).

For `C=C(c1ccc(C(=O)O)cc1)c1cc2c(cc1C)C(C)(C)CCC2(C)C`, the Potency was 11.9 µM (active) and 13.7 µM (active).

As for `COc1ccccc1OCCNCC(O)COc1cccc2[nH]c3ccccc3c12` (stereo not given), the Potency was 29.8 µM (active).

For `ClC/C=C\CCl`, the Potency result was “inactive”.

For `CCCCCCCC/C=C/CCCOC(C)=O`, the Potency result is “inactive”.

`C[Si](C)(C)Cl`: the Potency result is “inactive”.

`CC(C)N=C(N)/N=C(\N)Nc1ccc(Cl)cc1`: the Potency entry is “inactive”.

On to `COc1ccc2sc(C(=O)Nc3nnn[nH]3)c(OC(C)C)c2c1`, for which the Potency is 7.66 µM (active).

For the compound `CC(C)(C)C1=CC(=O)C=C(C(C)(C)C)C1=O`, the Potency result is “inactive”.

In the case of `CCCCCCCCCCCCN(CCO)CCO`, the Potency was 17.2 µM (active).

For the compound `CN1[C@@H]2CC[C@@H]1CC(OC(=O)C(CO)c1ccccc1)C2` (stereo not given in full), the Potency result is “inactive”.

As for `O=S(=O)(O)CCCN1CCOCC1`, the Potency result was “inactive”.

In the case of `Nc1ncnc2c1ncn2[C@@H]1O[C@H](COP(=O)(O)O)[C@@H](O)[C@H]1O`, the Potency entry was “inactive”.

Take `CCN(CC)CCOc1ccc(C(O)(Cc2ccc(Cl)cc2)c2ccc(C)cc2)cc1` (stereo not given): the Potency is 7.5 µM (active).

With `CCN(CC)CCOC(=O)C1(C2CCCCC2)CCCCC1`, the Potency is 26.6 µM (active).

For the compound `CN1[C@@H]2CC[C@H]1CC(OC(=O)C(CO)c1ccccc1)C2` (stereo not given in full), the Potency result is “inactive”.

In the case of `COC(=O)CC(C)CCC=C(C)C` (stereo not given), the Potency entry was “inactive”.

Consider `CCc1ccc(O)c(C(C)(C)C)c1`, for which the Potency was 54.5 µM (active).

For the compound `Oc1ccc(-c2ccccc2)c(Cl)c1`, the Potency result was “inactive”.

As to `CNC(=O)c1cc(Oc2ccc(NC(=O)Nc3ccc(Cl)c(C(F)(F)F)c3)cc2)ccn1`, the Potency is 9.44 µM (active).

Turning to `COc1cc(C(=O)NS(=O)(=O)c2ccccc2C)ccc1Cc1cn(C)c2ccc(NC(=O)OC3CCCC3)cc12`, the Potency was 29.8 µM (active).

As to `C=CC(=O)OCC(O)COc1ccccc1` (stereo not given), the Potency is 54.5 µM (active).

For `C=CCCCCCCC=C`, the Potency entry is “inactive”.

On to `COC(=O)NCCC[Si](OC)(OC)OC`, for which the Potency result was “inactive”.

In the case of `C=C(C)C(=O)OCCC[Si](Cl)(Cl)Cl`, the Potency entry was “inactive”.

On to `CN(C)c1ccc(N=Nc2ccccc2C(=O)O)cc1`, for which the Potency was 15.4 µM (active).

Consider `O=C1C=CC(=O)N1c1ccccc1`, for which the Potency is 4.86 µM (active).

With `NC(=O)C(=O)N/N=C/c1ccc([N+](=O)[O-])o1`, the Potency is 26.6 µM (active).
